# Source: PubChem BioAssay AID887 (National Center for Advancing Translational Sciences (NCATS), 2007)
# Hit rate of the full screen: of about 74,000 compounds, about 1,100 (1.5%) were called active. Roughly 5% stayed inconclusive and do not appear here. This excerpt belongs to a sample that is enriched for actives. Unmarked numbers belong to inactive results. The call rests on the fitted dose curve; in most records, active means well fitted inhibition curve with a large enough effect; inconclusive means small, poorly fitted or top-dose-only effect; inactive means no such curve, though single readings can be large or run the other way.
# Target: Polyunsaturated fatty acid lipoxygenase ALOX15 (Homo sapiens) (UniProt P16050)
# Experiment: qHTS Assay for Inhibitors of 15-hLO (15-human lipoxygenase); further: nearly all actives have a fitted effect of over 55% in size
# Conditions: purified 15hLO-1, xylenol orange hydroperoxide absorbance; series mostly up to 57.1 µM; activity change, negative = inhibition: at the top concentration
# Text: Assay Overview: NIH Molecular Libraries Screening Centers Network [MLSCN] NIH Chemical Genomics Center [NCGC] MLSCN Grant: MH081283-01A1 PI Name: Holman, T.R., University of California, Santa Cruz Human lipoxygenase 15hLO-1 is a member of the closely related lipoxygenase family of enzymes which catalyze the site-specific oxidation of arachidonic acid to various hormone precursor molecules and as such is a candidate for drug development in a variety of disease areas, such as cancer and inflammation. Inhibition of 15hLO-1 activity was screened by utilizing arachidonic acid as a substrate. The extent of hydroperoxide product formation was measured by a secondary chromogenic reaction in which xylenol orange (XO, Sigma-Aldrich, cat. number 39,818-7) reacts with the ferric ions produced from the reaction between the hydroperoxide and ferrous ions. The Fe(III)-XO complex is characterized with red-shifted absorbance at 560 nm. A purified preparation of human 15hLO-1 was supplied by Professor Ted Holman, University of California, Santa Cruz.
# Assay Protocol: Buffer: 25 mM Hepes pH 7.5, 0.01% Triton X-100. Reagents/Controls: Buffer in columns 3 and 4 as negative control (no enzyme). Substrate solution: 50 uM arachidonic acid (Sigma-Aldrich, St. Louis, MO) final concentration dispensed throughout the plate. Enzyme: 40 nM 15hLO-1 final concentration in columns 1, 2, 5-48. Column 1 is neutral (100% activity). Column 2 contained pin-transferred titration of NDGA (nordihidroguaiaretic acid, Sigma-Aldrich, N 5023, top concentration 10 mM in DMSO, then 1:2 dilution in duplicate). (Dilution factor: 23 nL into 4 uL.) Chromogenic detection reagent (divalent iron/xylenol orange, Fe-XO): 200 uM xylenol orange plus 300 uM ferrous ammonium sulfate prepared freshly in 50 mM sulfuric acid. Assay Steps: Three uL of enzyme were dispensed to 1536-well Greiner black clear bottom plates. Compounds and controls (23 nL) were transferred via Kalypsys PinTool. The plates were incubated for 15 min at room temperature, and then 1 uL of substrate solution was added to start the reaction. After room temperature incubation for 6 minutes, 4 uL of Fe-XO solution was added to each well followed by a short spin (1000 rpm, 15 sec) and the plates were then incubated for 30 min. The absorbance at 405 and 573 nm were measured using ViewLux (Perkin-Elmer) High-throughput CCD imager and absorbance protocol settings. The 573-to-405 absorbance ratio was used to compute reaction progress.
# On the % scale 0 is the no-effect control and ±100 the full control effect; potency means the concentration at half of the fitted maximal effect.
# Chain of Polyunsaturated fatty acid lipoxygenase ALOX15 (Homo sapiens) (P16050 whole entry, looked up): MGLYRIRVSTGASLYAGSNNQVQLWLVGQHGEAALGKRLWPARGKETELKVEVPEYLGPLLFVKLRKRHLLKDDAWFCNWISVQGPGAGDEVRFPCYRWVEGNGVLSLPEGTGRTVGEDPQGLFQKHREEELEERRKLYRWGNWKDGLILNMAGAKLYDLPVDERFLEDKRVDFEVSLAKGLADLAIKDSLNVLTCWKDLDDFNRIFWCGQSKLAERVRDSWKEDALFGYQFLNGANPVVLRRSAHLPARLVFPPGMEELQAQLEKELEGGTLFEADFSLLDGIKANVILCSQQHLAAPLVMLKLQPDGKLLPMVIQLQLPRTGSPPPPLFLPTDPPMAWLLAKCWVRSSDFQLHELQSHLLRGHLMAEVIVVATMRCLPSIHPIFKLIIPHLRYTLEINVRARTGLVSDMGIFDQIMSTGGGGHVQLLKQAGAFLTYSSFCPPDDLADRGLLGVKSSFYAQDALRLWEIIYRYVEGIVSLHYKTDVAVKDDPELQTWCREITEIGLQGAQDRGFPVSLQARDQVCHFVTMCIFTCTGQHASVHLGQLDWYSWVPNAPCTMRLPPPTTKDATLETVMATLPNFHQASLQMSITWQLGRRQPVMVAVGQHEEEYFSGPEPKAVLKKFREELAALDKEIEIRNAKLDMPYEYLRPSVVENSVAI
SMILES,Potency,"activity change, negative = inhibition"
CC(=O)OC1C2CCC3C1(CC(O)[C@@]1(O)[C@@H](CC(O)C1(C)C)[C@]3(C)O)C[C@@]2(C)O (stereo not given in full),,1.91%
N#Cc1c(Cl)c(Cl)c(Cl)c(C#N)c1Cl,,-5.52%
CNCC[C@H](Oc1ccc(C(F)(F)F)cc1)c1ccccc1,inactive,
CCN1C[C@]2(COC)C(O)C[C@H](OC)[C@@]34C5C[C@]6(O)C(OC)C(O)[C@](OC(C)=O)(C5C6OC(=O)c5ccccc5)C(C(OC)C23)C14 (stereo not given in full),,-2.83%
CCC(C)C(=O)O[C@@H]1C[C@@]2(C)C(c3ccoc3)OC(=O)CC23OC2(C)O[C@@]14[C@@]1(C)C(CC(=O)OC)C5(C)CC1(O)C(O)(C5OC(=O)C1(C)OC1C)C(OC(C)=O)[C@@]34O2 (stereo not given in full),,1.08%
CN(C)C1C(=O)C(C(N)=O)=C(O)[C@@]2(O)C(=O)C3=C(O)c4c(O)cccc4[C@@](C)(O)C3C[C@@H]12 (stereo not given in full),,3.68% [at 25.6 µM]
Clc1ccc(C(c2ccc(Cl)cc2)n2cc[n+](C[C@@H](OCc3ccc(Cl)cc3Cl)c3ccc(Cl)cc3Cl)c2)cc1,20 µM (active),
COc1ccc2c3c1OC1CC(O)C=C[C@@]31CCN(C)C2 (stereo not given in full),,-0.861%
C[C@@]12CCC3C(CC[C@@H]4CC(O)CC[C@@]34C)C1CCC2O (stereo not given in full),,0.523%
CN1C2CC3CC1C(O3)C2O (stereo not given),,-1.11%
CC(C)(Cc1c[nH]c2ccc(Cl)cc12)NCCOc1ccccc1OCC1CC1,12.6 µM (active),
CC[C@@H]1CN2CC[C@@H]1C[C@H]2[C@H](O)c1ccnc2ccc(OC)cc12,,-20.9% [at 25.6 µM]
CC1=CC(=O)C2=C(C)C[C@H](O)[C@H]3[C@H](C)C(=O)O[C@@H]3C12 (stereo not given in full),,0.0263% [at 25.6 µM]
COC(=O)N(c1ccc(OC)cc1)P1(=S)OCCC(C)O1 (stereo not given),3.98 µM (active),
CNC(C)[C@@H](O)c1ccccc1 (stereo not given in full),,1.77%
